Where “and” joins values, the source holds several entries; their conditions need not be identical. Equal values may be shown once. Out of some 16,000 compounds screened, about 5,700 (36%) were called active. Roughly 24% stayed inconclusive and do not appear here. This is one part of the list. Unmarked numbers belong to inactive results. Calls follow the shape of the dose curve; as a rule, active = well fitted curve in the direction sought with a large enough effect; inconclusive = small, poorly fitted or top-dose-only effect, or effect the other way; inactive = no such curve, though single readings can be large or run the other way. Peptide text beside a SMILES is read from it. * marks the point of attachment. PhAc = O=C(Cc1ccccc1)*; OBn = c1ccc(CO*)cc1

The results in this text go back to PubChem BioAssay AID1851 (National Center for Advancing Translational Sciences (NCATS), 2009).
% is scaled to controls: 0 for no effect and ±100 for the full control effect.

For this assay, the target named is Cytochrome P450 1A2 (Homo sapiens) (UniProt P05177). The assay is described as follows: Cytochrome panel assay with activity outcomes. The following applies: recombinant CYP, pro-luciferin dealkylation, luminescence, p450-cyp1a2; series mostly up to 57.1 µM.
Sequence of Cytochrome P450 1A2 (Homo sapiens) (P05177 whole entry, looked up): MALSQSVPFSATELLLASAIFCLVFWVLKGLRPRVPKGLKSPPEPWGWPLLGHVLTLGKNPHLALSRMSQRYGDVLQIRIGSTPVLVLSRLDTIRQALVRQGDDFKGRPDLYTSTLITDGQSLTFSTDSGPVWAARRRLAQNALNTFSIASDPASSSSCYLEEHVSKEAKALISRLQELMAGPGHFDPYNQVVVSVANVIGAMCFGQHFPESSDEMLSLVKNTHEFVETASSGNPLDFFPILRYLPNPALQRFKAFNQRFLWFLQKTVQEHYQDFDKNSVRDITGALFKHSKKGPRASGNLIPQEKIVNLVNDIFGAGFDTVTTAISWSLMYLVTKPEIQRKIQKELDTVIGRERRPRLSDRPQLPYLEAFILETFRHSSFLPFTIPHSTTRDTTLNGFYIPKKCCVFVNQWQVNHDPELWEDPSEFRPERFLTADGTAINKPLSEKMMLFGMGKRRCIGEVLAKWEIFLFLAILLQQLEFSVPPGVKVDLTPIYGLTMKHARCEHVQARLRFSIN
As usually defined, the AC50 is the concentration at which the activity in the assay is half-maximal. On to `COc1ncc2ncc(=O)n(Cc3cccs3)c2n1`, for which the AC50 is 10000 nM (active).
Same read-out and setting: under `COc1ccc(Oc2ncc3nc(C)c(=O)n(Cc4cccs4)c3n2)cc1` stands 10000 nM (active); under `COc1ccc(Oc2ncc3ncc(=O)n(Cc4cccs4)c3n2)cc1`, 10000 nM (active).
Consider `CO[C@@H]1COC(=O)C/C=C\[C@H](C)[C@H](OC)COC(=O)[C@H]2CCCN2C(=O)C/C=C\[C@H]1C`, for which the activity, negative = inhibition was 1.02% [at 11.4 µM].
On to `CN(C)CCCNc1cc(O)c2c(c1O)C(=O)c1ccccc1C2=O`, for which the activity, negative = inhibition is -23.1% [at 2.29 µM].
With `O=S(=O)(O)C1CCNCC1`, the AC50 result is “inactive”.
The same measure, in the same setting: under `COC(=O)Cn1c(CN(Cc2ccccc2)Cc2ccccc2)nc2c1c(=O)[nH]c(=O)n2C` stands “inactive”; under `Cc1ccccc1NC(=S)NC(=O)c1cc(-c2ccccc2)nc2ccccc12`, 14100 nM (active).
On the same count and under the same terms, for `O=C(Nc1ccc2ccccc2c1)c1onc2c1CCCC2` the value was 4470 nM (active); for `O=c1c(-c2ccccc2)nc2cnc(Oc3cccc(Cl)c3)nc2n1C1CC1`, 1580 nM (active).
Take `Cc1ccc(C)c(-n2c(Cc3cc(=O)[nH]c(=O)[nH]3)nnc2SCC(=O)NCC2CCCO2)c1` (stereo not given): the AC50 entry is “inactive”.
As for `CO[C@H]1COC(=O)[C@H](C)COC(=O)[C@@H](Cc2ccccc2)NC(=O)C/C=C\[C@H]1C`, the activity, negative = inhibition was -3.2% [at 11.4 µM].
Consider `COCn1c2ccccc2c2nnc(C(C)=O)nc21`, for which the activity, negative = inhibition is -3.08% [at 11.4 µM] and -1.56% [at 11.4 µM].
As for `FC(F)(F)c1ccccc1-c1nc(NCCN2CCOCC2)c2ccccc2n1`, the AC50 is 12600 nM (active).
Same read-out and setting: for `Clc1ccccc1-c1nc(NCCN2CCOCC2)c2ccccc2n1` the value was 12600 nM (active); for `c1ccc2c(NCCN3CCOCC3)nc(-c3ccoc3)nc2c1`, 5010 nM (active); for `N#Cc1cccc(-c2nc(NCCN3CCOCC3)c3ccccc3n2)c1`, 1000 nM (active).
Still for that read-out and setting: for `COc1ccc(CNCCC(c2ccc(OC(C)C)cc2)C(C)C)cc1OC` (stereo not given) the value was “inactive”.
In the case of `COc1cc(NC(=O)c2c(F)cccc2F)nc(OC)n1`, the AC50 was 20000 nM (active).
Same read-out and setting: under `Nc1ncnc2c1nc(Sc1ccc(Cl)cc1)n2[C@@H]1O[C@H]2COP(=O)(O)O[C@@H]2[C@H]1O` stands “inactive”; under `CC1CCCN(CC(O)COCC2COc3ccccc3O2)C1` (stereo not given), “inactive”; under `COCCCNC(=O)C1CC(=O)N(CCc2ccc(OC)c(OC)c2)C1` (stereo not given), “inactive”.
The same measure, in the same setting: under `Cc1ccc(CS(=O)(=O)CCC(=O)NCc2ccccn2)cc1` stands “inactive”; under `CCOC(=O)CN(c1ccccn1)S(=O)(=O)c1ccccc1`, 14100 nM (active); under `O=C(NCc1cccc(C(F)(F)F)c1)c1cc(Cl)cc(Cl)c1`, 12600 nM (active).
Still for that read-out and setting: for `COc1ccc(-c2coc3cc4oc(=O)cc(C)c4cc23)cc1F` the value was 2000 nM (active).
Turning to `CCN1CCN(CCCNC(=O)C(NC(=O)C2CCC(C)CC2)C(C)C)CC1` (stereo not given), the AC50 entry was “inactive”.
The same measure, in the same setting: for `COCCNC(=O)COC(=O)/C=C/c1cnc2ccccc2n1` the value was 7080 nM (active); for `O=C(NCC1COc2ccccc2O1)C1CCN(S(=O)(=O)c2cccc3nsnc23)CC1` (stereo not given), “inactive”; for `Clc1ccccc1-c1nc(NCc2cccs2)c2ccccc2n1`, 1000 nM (active).
The same measure, in the same setting: for `O=S(=O)(c1ccccc1)N1CCC2(CCCN(Cc3nccs3)C2)CC1` the value was “inactive”.
Still for that read-out and setting: under `COc1ccccc1NC(=O)C(C/C=C(\C)Cl)C(C)=O` (stereo not given) stands 12600 nM (active).
For `CCCc1ccc(-c2cc(C(=O)NN3CCOCC3)c3ccccc3n2)cc1`, the AC50 entry was “inactive”.
In the case of `CCNc1ncc2nc(-c3cccc(C#N)c3)c(=O)n(C)c2n1`, the half-maximal activity concentration (AC50) was 2510 nM (active).
Same read-out and setting: under `CCN(CC)c1ncnc2c1sc1nc(C)cc(C)c12` stands 1410 nM (active).
On the same count and under the same terms, for `c1cncc(-c2ccc3ncnc(N4CCNCC4)c3c2)c1` the value was 1260 nM (active); for `Cc1ccc(-n2ncc3c(=O)n(CC(=O)NCC4CCCO4)cnc32)cc1` (stereo not given), “inactive”; for `O=C(Nc1ccccc1Cl)c1ccccc1Cl`, 1780 nM (active).
The same measure, in the same setting: under `COc1cccc(Cn2c(=O)c(-c3cc(F)cc(F)c3)nc3cnc(N4CCN(C)CC4)nc32)c1` stands “inactive”.
Turning to `Cc1cc(NC(=O)CCC(=O)N(CC2CCCO2)C(C(=O)NC2CCCC2)c2cccnc2)no1` (stereo not given), the AC50 entry is “inactive”.
Same read-out and setting: for `c1ccc(NN(Cc2cnccn2)c2ccccc2)cc1` the value was 2000 nM (active); for `COc1ccc(N2C(=O)NC3CC2(C)Oc2ccccc23)cc1OC` (stereo not given), “inactive”.
Still for that read-out and setting: for `FC(F)(F)c1cc(CN2CCCC3(CCNCC3)C2)cc(C(F)(F)F)c1` the value was “inactive”; for `COc1ncc2nc(-c3ccc(Cl)cc3)c(=O)n(-c3ccccc3)c2n1`, 1580 nM (active); for `COc1ccc(CCN2CC34C=CC(O3)C(C(=O)NCc3ccccc3)C4C2=O)cc1OC` (stereo not given), “inactive”.
On the same count and under the same terms, for `O=C(NCCc1ccccc1)C(=O)NCC1(c2ccccc2)CCCC1` the value was “inactive”; for `CNc1ncnc2ccc(-c3cccc(NS(C)(=O)=O)c3)cc12`, 316 nM (active).
Regarding `O=C(CCCc1ccccn1)c1ccccc1`, the AC50 was 5010 nM (active).
Still for that read-out and setting: under `O=C(NC1CCCCC1)C(c1ccccc1)N1CCOCC1` (stereo not given) stands “inactive”; under `COc1cc(/C=N\Nc2nc3ccccc3[nH]2)cc(OC)c1OC`, 10000 nM (active).
Same read-out and setting: under `Cc1cc(NC(=O)CSc2nc3ccsc3c(=O)n2CCCCC(=O)O)no1` stands “inactive”; under `COC(=O)N1CCC2(CC1)CCN(c1ccncc1)CC2`, “inactive”; under `CN(C)C(=O)N1CCCC(C(=O)NCCc2ccccc2)C1` (stereo not given), “inactive”.
On the same count and under the same terms, for `NS(=O)(=O)c1ccc(CCNC(=O)C2CCCN2C(=O)OCc2ccccc2)cc1` (stereo not given) the value was “inactive”.
On to `CC(C)(C)N1C(=O)[C@H]2[C@@H]3[C@H](O)[C@H](O)CC(=O)[C@H]3CC[C@H]2C1=O`, for which the activity, negative = inhibition is -8.79% [at 11.4 µM] and -4.69% [at 11.4 µM].
For the compound `Cc1cc(C(C)(C)C)c(O)c(C)c1CC1=NCCN1`, the AC50 result is “inactive”.
Same read-out and setting: for `COCCNc1nc(-c2c(C)noc2C)nc2ccccc12` the value was 126 nM (active); for `NC(=O)c1ccc(C2SCC(=O)N2Cc2ccccc2)cc1` (stereo not given), “inactive”.
Consider `C/C=C\C1=C(CO)[C@H](O)[C@H]2O[C@H]2[C@H]1O`, for which the activity, negative = inhibition is -3.7% [at 11.4 µM].
As for `N#Cc1cccc(NC(=O)N2CC[C@@]3(CCCN(C(=O)c4ccco4)C3)C2)c1`, the AC50 entry was “inactive”.
On the same count and under the same terms, for `O=C1/C(=C/c2cccnc2)SC(=S)N1Cc1ccco1` the value was 501 nM (active).
Still for that read-out and setting: for `N#Cc1ccc(CN2CCC3(CC2)CCN(S(=O)(=O)c2ccccc2)CC3)cc1` the value was “inactive”.
The same measure, in the same setting: for `CCCc1cc2c(cc1NC(=O)c1ccccc1Cl)OCO2` the value was 2510 nM (active); for `CCCc1cc2c(cc1NC(=O)c1ccccc1C)OCO2`, 2240 nM (active); for `CCSc1ncnc2c1sc1nc(-c3ccco3)c3c(c12)CC(C)(C)OC3`, “inactive”.
Turning to `Cc1cnn(-c2cc(N/N=C/c3ccccc3F)ncn2)c1`, the AC50 is 562 nM (active).
Turning to `Nc1nnc(C(c2ccccc2)c2ccccc2)s1`, the AC50 entry is “inactive”.
Same read-out and setting: for `O=C(CSCc1cccc(Cl)c1)NCc1ccc2c(c1)OCO2` the value was 3160 nM (active); for `COC(=O)C(C(=O)OC)C(C[N+](=O)[O-])c1ccc(OC)c(OC)c1` (stereo not given), “inactive”; for `O=C(CNC(=O)Cc1ccccc1)NCC(=O)OCc1ccccc1` (PhAc-Gly-Gly-OBn), “inactive”.
The same measure, in the same setting: under `Cc1ccnn2cc3c(=O)n(C)c(=O)n(C)c3c12` stands 12600 nM (active).
On to `Cc1cnn(-c2cc(N/N=C/c3ccccc3)ncn2)c1`, for which the AC50 was 2000 nM (active).
On to `COc1ccc(N2CCN(C(=N)/C(C(C)=O)=C(\C)O)CC2)cc1`, for which the AC50 result is “inactive”.
Take `Cc1ccc(S(=O)(=O)N(CC(=O)N2CCN(c3ccc(F)cc3)CC2)C2CCCCC2)cc1`: the AC50 result was “inactive”.
Same read-out and setting: for `Cc1cc(OCCNCCO)cc(C)c1Cl` the value was 2000 nM (active); for `COc1ccccc1CNc1ncnc2ccc(-c3ccoc3)cc12`, 2510 nM (active).
As to `O=C1Nc2ccccc2/C1=N/c1sc2c(c1C(=O)NCCc1ccccc1)CCCC2`, the AC50 is 2510 nM (active).
Same read-out and setting: for `O=C1C=C(NCC2CCCO2)C2(CCCCC2)O1` (stereo not given) the value was “inactive”.
For `CC(=O)OC[C@H]1O[C@@H](O/N=C(\C)CCN2CCCc3nc(C)c(C)cc32)[C@H](OC(C)=O)[C@@H](OC(C)=O)[C@H]1OC(C)=O`, the activity, negative = inhibition is 0.931% [at 11.4 µM].
`COc1ccc(-c2nc3cnc(N4CCN(C)CC4)nc3n(CCc3ccccc3)c2=O)cc1`: the AC50 result is “inactive”.
As for `Cn1c(=O)c2[nH]c(CCS)nc2n(C)c1=O`, the activity, negative = inhibition was -15.3% [at 11.4 µM].
Consider `CC(=O)N1CC(=O)N(OCc2ccccc2)C1c1ccc(Cl)cc1Cl` (stereo not given), for which the AC50 result was “inactive”.
On to `CN(Cc1ccco1)c1cc(-c2ccc3c(c2)OCO3)ncn1`, for which the AC50 is 501 nM (active).
Take `Cc1cccc(C)c1-n1c(SCC(=O)NCc2ccco2)nc2ccccc2c1=O`: the AC50 result is “inactive”.
Regarding `CCN(CC)C(=O)CSc1nnc(CNc2ccc(F)cc2)o1`, the AC50 result was “inactive”.
Still for that read-out and setting: under `CCc1nc(N2CCC3(CC2)OCCO3)c2nnn(Cc3ccccc3Cl)c2n1` stands 7080 nM (active); under `Fc1ccc2nc(Nc3nc4c(s3)CCCC4)sc2c1`, 1580 nM (active).
The same measure, in the same setting: for `CCOC(=O)N1CCN(S(=O)(=O)Cc2ccccc2)CC1` the value was “inactive”; for `Cc1ccc(C(=O)NC(=S)NCC2CCCO2)cc1` (stereo not given), 7080 nM (active); for `NCCS`, “inactive”.
For the compound `CCOC(=O)Cn1c(=O)oc2cc(S(=O)(=O)NCCc3ccc(OCC)c(OCC)c3)ccc21`, the AC50 is 12600 nM (active).
Regarding `Cc1nc2c(OCc3ccccc3)cccn2c1CC#N`, the AC50 was 398 nM (active).
Still for that read-out and setting: under `O=C(NN=C1c2ccccc2-c2ccccc21)c1ccccn1` stands 501 nM (active).
Turning to `CCN(CC)S(=O)(=O)c1cccc(C(=O)N[C@H](C(=O)OCC(=O)NC(=O)NC)C(C)C)c1`, the AC50 entry was “inactive”.
On the same count and under the same terms, under `O=C1C(=O)N(c2cccc(Cl)c2)C(c2ccccc2[N+](=O)[O-])/C1=C(\O)c1ccccc1` (stereo not given) stands “inactive”; under `CC#CCCCC(=O)Nc1cc(OC)nc(OC)n1`, 355 nM (active).
Consider `COC(=O)C1=C(C)NC(C)=C(C(=O)OCCSc2ccccc2)[C@@H]1C`, for which the half-maximal activity concentration (AC50) was 794 nM (active).
`O=c1onc(-c2cccs2)n1Cc1ccccc1`: the AC50 is 2240 nM (active).
As to `O=C(c1cccc(F)c1)N1CCC2(CC1)CN(Cc1ccccc1)C2`, the AC50 result is “inactive”.
Same read-out and setting: under `CCCn1c2c(c(O)c(C(=O)NCc3ccccc3)c1=O)CCCC2` stands 1260 nM (active).
Still for that read-out and setting: under `Cc1cc(F)ccc1S(=O)(=O)Nc1ccccc1C(=O)Nc1ccccc1N1CCOCC1` stands “inactive”.
The same measure, in the same setting: for `CN(C)c1ncnc2ccc(-c3ccccc3C#N)cc12` the value was 398 nM (active).
For `Cc1nn(C)cc1CNC(=O)CCC(=O)O`, the AC50 result is “inactive”.
Same read-out and setting: for `Cc1ccc(OCC(O)Cn2c3ccccc3c3ccccc32)cc1` (stereo not given) the value was 1410 nM (active); for `CCOC(=O)c1cnn(-c2nc(-c3cccc(F)c3)cs2)c1C(F)(F)F`, 2240 nM (active).
